Compound activity deposited in PubChem BioAssay by National Center for Advancing Translational Sciences (NCATS).
Only some compounds are listed: those with a hit (about 8.7% of all), similar ones and a draw of the others.
Vaccinia Venus – qHTS for Stage-Specific Inhibitors of Vaccinia Orthopoxvirus: Venus Reporter Primary qHTS. Potency, µM (top dose mostly 36.5 µM), inactives show top-dose activity change, negative = inhibition, hits mostly inhibitors. AID 720580, 2013. 330,000 tested, 0.46% active. Vaccinia virus Venus reporter expression, fluorescence; calls by dose curve; tested in A549 cells; further: nearly all actives have a fitted effect of over 30% in size
Pf growth 96h – Primary qHTS for delayed death inhibitors of the malarial parasite plastid, 96 hour incubation; P. falciparum luciferase reporter growth, 96 h; Potency, µM (top dose mostly 28.7 µM), without a hit: top-dose activity change, negative = inhibition, usual class: inhibitors; 320,000 tested, 6.9% active
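Readout is luminescence from an integrated firefly luciferase in P. falciparum. Red cells, 2% hematocrit and 0.05% parasitemia final, were cultured with compound through two parasite generations (96 hours) at 37 C, 5% CO2.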
Vaccinia mCherry – qHTS for Stage-Specific Inhibitors of Vaccinia Orthopoxvirus: mCherry Reporter Primary qHTS. Potency, µM (doses to about 36.5 µM), for inactives: top-dose activity change, negative = inhibition, actives largely listed as inhibitors. 310,000 tested, 0.63% active. Vaccinia virus mCherry reporter infection, fluorescence; calls by dose curve; tested in A549 cells; further: nearly all actives have a fitted effect of over 35% in size
AMA1-RON2 inh – qHTS for Inhibitors of AMA1-RON; Towards Development of Antimalarial Drug Lead: Primary Screen; Plasmodium falciparum AMA1 (3D7) - RON2 peptide interaction; 360,000 tested, 0.2% active; AlphaScreen AMA1-biotinylated RON2 peptide binding; AID 720542, 2013; Potency, µM (highest dose often 58.2 µM), inactives show top-dose activity change, negative = inhibition, most hits filed as inhibitors;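 further: 0% = vehicle wells and -100% = peptide control; nearly all actives have a fitted effect of over 45% in size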
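AMA1 (3D7) with his tag at 25 nM final met compounds first, then biotinylated RON2 peptide at 25 nM; detection used donor plus acceptor beads, 10 µg/mL apiece, read by AlphaScreen after 30 min at room temperature.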
Pf growth 48h – Primary qHTS for delayed death inhibitors of the malarial parasite plastid, 48 hour incubation; P. falciparum luciferase growth in erythrocytes, 48 h; Potency, µM (series often up to 28.7 µM), for inactives: at the highest dose activity change, negative = inhibition, most hits filed as inhibitors; 310,000 tested, 5.9% active; AID 504832, 2011
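Compounds are pin-transferred into medium, infected erythrocytes (2% hematocrit, 0.1% parasitemia final) are added, and plates sit one parasite generation at 37 C in 5% CO2. Detection reagent is then added and luminescence measured.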
An asterisk follows results filed as active; i = inactive; ? = inconclusive; . = no result shown; [ ] = another dose, or the depositor's remark. Unless noted, the call rests on the fitted dose curve; in most records, active means well fitted curve in the direction sought with a large enough effect; inconclusive means small, poorly fitted or top-dose-only effect, or another doubt; inactive means no such curve, though single readings can be large; an effect the other way counts as inactive or inconclusive. Unless noted, on the % scale 0 is the no-effect control and ±100 the full control effect; potency means the concentration at half of the fitted maximal effect.

SMILES	Vaccinia Venus	Pf growth 96h	Vaccinia mCherry	AMA1-RON2 inh	Pf growth 48h
O=C(Nc1cnn(Cc2ccc(F)cc2)c1)c1cc2nc(-c3ccco3)cc(C(F)(F)F)n2n1	-5.6%	10.4µM*	-19.3%	-12.9%	7.1%
O=c1[nH]c2ccccc2n1CCCN1CCC(n2c(=O)[nH]c3cc(Cl)ccc32)CC1	-20.0%	4.78µM*	-27.4%	-20.3%	10.7µM*
CCOc1ccccc1CNC(=O)CN(c1ccc(C)cc1)S(=O)(=O)N(C)C	-5.3%	.	-4.1%	.	.
COc1ccc(-c2cc(C(=O)N3CCN(c4ncccn4)CC3)c3ccccc3n2)c(OC)c1	-2.5%	1.85µM*	21.3%	-5.4%	?
CCCS(=O)(=O)c1c(S(=O)(=O)CCC)c2c(N)cccn2c1C(=O)c1ccc(Br)cc1	-19.0%	-24.3%	?	3.8%	11.7µM*
COCCNC(=O)c1cc2c(=O)n3cccc(C)c3nc2n(Cc2ccncc2)c1=N	.	?	.	-7.9%	?
CN(C)Cc1cc(C(C)(C)C)c(O)c(C(C)(C)C)c1	-9.5%	1.04µM*	i	-5.7%	29.2%
COC(=O)c1ccc(CSc2nc3ccncc3n2Cc2ccc(F)cc2)cc1	-8.9%	.	-8.9%	.	.
CC(OC(=O)c1ccc(S(=O)(=O)N(C)c2ccccc2)cc1)C(=O)NCCC1=CCCCC1 (stereo not given)	-23.4%	-8.1%	-9.4%	-2.8%[11.6 µM]	1.3%
CC(C)c1ccc(N=c2c([N+](=O)[O-])nn(-c3ccc4c(c3)OCCO4)n2O)cc1	-27.5%	?	?	?	10.4µM*
CCCN(CCC)C(=O)Cn1c(=O)n(-c2cccc(OC)c2)c(=O)c2c(C)c(C(=O)N(C)C)sc21	6.8%	.	5.3%	.	.
COC(=O)c1cc2ccsc2n1Cc1nc(-c2cccc(Cl)c2)oc1C	-4.1%	4.15µM*	-14.1%	-12.7%	.
CCOc1cc(C(=O)O)cc(Cl)c1OCC#N	-4.2%	7.38µM*	-7.5%	?	6.5%
COC(=O)C1=C(C)NC(=O)NC1c1ccc(-c2ccccc2Cl)o1 (stereo not given)	4.7%	3.7µM*	-1.3%	-1.8%	-3.1%
CCOC(=O)c1noc2ncn(CC(=O)O)c(=O)c12	-16.7%	.	i	.	.
CCC(=O)Nc1c(S(=O)(=O)c2ccccc2)c2nc3ccccc3nc2n1C(C)c1ccccc1 (stereo not given)	-22.7%	11.7µM*	-10.9%	-16.2%	11.7µM*
Cc1cc(C)cc(Nc2ncnc3c2nc2n3CCCC2)c1	-23.4%	.	-8.5%	.	.
O=C(C1=C[C@H](c2ccc(C(F)(F)F)cc2)C[C@H](OCCCCO)O1)N1CCN(Cc2ccccc2)CC1	-19.3%	?	i	-9.1%	?
COc1ccc(-c2onc(C)c2-c2cnn(-c3ccccc3)c2)c(O)c1	-24.8%	4.1%	-16.4%	-5.1%	11.7µM*
CC1(CCBr)C(=O)N(c2ccccc2)c2ccccc21 (stereo not given)	.	13.1µM*	.	-9.6%	-12.7%
CCc1ccc2c(c1)cc(CN(C(=S)Nc1ccc(Cl)cc1)C1CC1)c1nnnn12	-2.4%	?	i	8.4%	2.94µM*
CC(OC(=O)c1ccc(NC(=O)CC#N)cc1)C(=O)NCCC1=CCCCC1 (stereo not given)	.	10.4µM*	.	13.8%	9.28µM*
N#C/C(=C\c1ccc(-c2cccc(Cl)c2)o1)C(=O)Nc1cccc(C(F)(F)F)c1	-22.3%	.	-21.4%	.	.
CCC(=O)O[C@H]1[C@H](O[C@@H]2[C@@H](C)[C@H](O[C@H]3C[C@@](C)(OC)[C@@H](O)[C@H](C)O3)[C@@H](C)C(=O)O[C@H](CC)[C@@](C)(O)[C@H](O)[C@@H](C)C(=O)[C@H](C)C[C@@]2(C)O)O[C@H](C)C[C@@H]1N(C)C	?	.	-12.0%	.	.
CC(=O)N1c2ccccc2CC1C(=O)N1CCN(c2cccc(Cl)c2)CC1 (stereo not given)	8.1%	.	-12.7%	.	.
SMILES	Vaccinia Venus	Pf growth 96h	Vaccinia mCherry	AMA1-RON2 inh	Pf growth 48h
C=CCOc1c(OC)cc(Cl)cc1C1NC(=O)NC(C)=C1C(C)=O (stereo not given)	-8.6%	3.29µM*	-10.4%	-13.4%	-17.9%
CC(=O)Oc1ccc2c(C)c(CC(=O)N3CCN(C(=O)C4COc5ccccc5O4)CC3)c(=O)oc2c1C (stereo not given)	-23.1%	?	-28.7%	-5.5%	11.7µM*
CCOC(=O)c1oc2ccccc2c1CSc1nnnn1-c1ccc(OC)cc1	.	11.7µM*	.	-0.8%	4.8%
Cc1cccc(CNc2ncncc2-c2ccc3c(c2)OCO3)c1	-3.3%	.	-6.2%	.	.
CSc1nc2c(c(=O)[nH]c(=O)n2C)n1Cc1ccccc1Cl	.	5.22µM*	.	-1.5%	-12.8%
Cn1c(=O)c2c(nc(NCc3ccccc3)n2CC(=O)NCc2ccccc2)n(C)c1=O	-11.0%	56.2%	.	-0.3%	-2.4%
CCC1=Nc2cc(C(=O)NCC3CCCO3)ccc2Sc2ccc(Br)cc21 (stereo not given)	.	?	.	-0.8%	2.94µM*
Cc1cc(C(=O)Nc2cccc(-c3nc(CNC(=O)c4ccccc4C(F)(F)F)c(C)o3)c2)c(C)o1	6.7%	.	1.6%	.	.
COc1ccc(C(=O)N/N=C/c2ccc(OC(=O)c3cccc4ccccc34)c([N+](=O)[O-])c2)cc1	-14.6%	9.28µM*	i	14.6%	30.2%
O=C(c1ccc2[nH]ccc2c1)N1CCOc2ccc(CN3CCN(c4ccccn4)CC3)cc2C1	-25.9%	.	?	.	.
O=[N+]([O-])c1cc(Cl)ccc1NCCc1ccccn1	-9.3%	37.4%	6.9%	22.4µM*	28.4%
CCOc1ccc(CCNC(=O)CCCc2nnc3n(CC)c(=O)c4sccc4n23)cc1OCC	1.5%	.	-7.8%	.	.
CC1(c2ccccc2)ON(c2ccccc2C(F)(F)F)C1=O (stereo not given)	.	?	.	.	4.15µM*
CCOC(=O)c1sc(NC(=O)CSC(=S)N2CCN(C)CC2)nc1C	-27.7%	?	?	-10.3%	8.28µM*
CC(Nc1nc(-c2cccnc2)nc2ccccc12)c1ccccc1 (stereo not given)	-19.6%	.	i	-17.2%	.
Cc1cc(C)c(S(=O)(=O)/N=C2\C=C(NS(=O)(=O)c3ccccc3)C(=O)c3ccccc32)c(C)c1	1.9%	-24.1%	?	-16.0%	-24.0%
COc1cccc(CC(NC(C)=O)C(=O)NC2CCN(S(=O)(=O)c3cccc4ccccc34)CC2)c1 (stereo not given)	-14.0%	11.7µM*	-20.2%	1.1%	.
COc1ccc(CN2CCCC(CNC(=O)c3ccc(F)cc3)C2)c(C)c1C (stereo not given)	.	10.4µM*	.	2.9%	-16.6%
COc1cc(CN2CCc3nnc(C(NS(C)(=O)=O)C(C)C)n3CC2)ccc1F (stereo not given)	-0.8%	.	0.6%	.	.
CC(C)(C)c1nc(N2CCN(C(=O)c3ccco3)CC2)c2nnn(Cc3ccccc3Cl)c2n1	?	.	?	?	1.65µM*
CCCSc1ccc([C@@H]2[C@@H]3C(=O)N(CC)C(=O)[C@@H]3[C@]3(C(=O)OC)CCCCN23)cc1	?	.	i	-4.2%	.
COc1ccc(-c2c(C#N)c(SCC(=O)Nc3ccc(C)c(C)c3)nc(C)c2C(=O)Nc2ccccc2)cc1OC	-10.7%	.	-1.9%	.	.
